# Compound activity deposited in PubChem by National Center for Advancing Translational Sciences (NCATS).
# An excerpt weighted towards active compounds, which were near 3% of everything screened.
# SKOV3 invasion = inhibitors of ovarian cancer cell adhesion and invasion in omental model; AID 1963576; SKOV3ip1-GFP adhesion/invasion on 3D omental model, fluorescence; 0.1% of 46,000 active; Potency, µM (doses to about 45.8 µM), inactives show at the highest dose activity change, negative = inhibition, most hits filed as inhibitors;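 note: potency is the fitted concentration of half-maximal effect; plate controls were DMSO wells for no effect and tomatine positive control wells for full effect; nearly all actives have a fitted effect of over 65% in size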
#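 A 3D layer of primary human omental fibroblasts, mesothelial cells, fibronectin and collagen I, grown 48 hr, received SKOV3ip1-GFP cells in serum-free medium plus compounds at 0.36-46 umol/L. After 2 hr RT and 16 hr 37 C, fixed adherent GFP cells were counted; normalized to DMSO and tomatine.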
# pS6 MEF inh = reduces mTORC1 signaling in Tsc2 and p53 null MEF cells. Tsc2-/- p53-/- MEF, phospho-rpS6 immunofluorescence/PI, 24 h. Potency, µM (titrated, usually from 38.3 µM), without a hit: at the highest dose activity change, negative = inhibition, most hits filed as inhibitors. 0.78% of 44,000 active;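 note: potency is the fitted concentration of half-maximal effect; plate controls were DMSO for no effect and rapamycin for full effect; nearly all actives have a fitted effect of over 50% in size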
#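 Cell-based qHTS: Tsc2-/- p53-/- MEF, 24 h cpd, 37 °C; fix/perm, anti-phospho-S6 Alexa-488 + PI; Acumen 488 nm scan; pS6/PI ratio, % positive cells; rapamycin 7.5 nM = inhibition ref; PI count = viability.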
# p53null 39C kill = kills p53 null cells at the nonpermissive temperature | H1299 p53-null (neo) cells, 39C, ATPlite viability, 24 h | Potency, µM (series often up to 46.1 µM), inactives show at the top dose activity, negative = cell killing, actives largely listed as cytotoxic | 0.97% of 55,000 active;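 note: potency is the fitted concentration of half-maximal effect; 0% = DMSO only and -100% = full killing by 100 µM tamoxifen; nearly all actives have a fitted effect of over 50% in size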
#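 ATP-luminescence viability readout (ATPlite, 20 min RT) after 24 hr compound treatment at 39C of H1299-neo or H1299-p53A138V cells; titration up to 46 uM; normalized to DMSO and 100 uM tamoxifen; Hill-fit AC50.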
# p53null 32C kill = kills p53 null cells at the permissive temperature | H1299-neo p53 null cells, ATP luminescence, 24 h, 32C | Potency, µM (highest dose often 46.1 µM), for the others: top-dose activity change, negative = cytotoxicity, actives largely listed as cytotoxic | 0.62% of 55,000 active;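 note: potency is the fitted concentration of half-maximal effect; 0% = DMSO only and -100% = full killing by 100 µM tamoxifen; nearly all actives have a fitted effect of over 55% in size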
#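 H1299-neo, 600 cells/well; overnight 37C; cpd up to 46 uM, 24 h at 32C; ATPlite luminescence after 20 min RT; normalized to DMSO (0%) and tamoxifen 100 uM (100% kill); Hill-fit AC50.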
# PMP22 txn = modulators of PMP22 gene transcription in S16 Schwann cells | S16 Pmp22-F2sN Schwann cells, FLuc/NLuc coincidence luminescence, 24 h | 2% of 43,000 active | AID 1508649 | Potency, µM (top dose mostly 57.5 µM), inactives show at the top dose activity change, negative = inhibition, actives largely listed as inhibitors; active = clear falling dose curves in both reporters; inconclusive = both reporters move, but less clearly or upward; inactive = either reporter flat; the % is the NLuc reporter signal; note: potency is the fitted concentration of half-maximal effect; % is set by controls: 0 for no effect and ±100 for the full control effect
#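 qHTS, 1536-well. Cells seeded, compounds added by pin tool, 24 h 37C. Nano-Glo reagent 1 (lysis/FLuc), 10 min RT, read; Stop&Glo, 10 min RT, read NLuc.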
# S16 viability = S16 Schwann cell cytotoxicity | Potency, µM (highest dose often 57.5 µM), inactives show top-dose activity change, negative = cytotoxicity, hits mostly cytotoxic | S16 Pmp22-F2sN Schwann cells viability, CellTiter-Glo, 24 h | 0.48% of 43,000 active; note: potency is the fitted concentration of half-maximal effect; % is set by controls: 0 for no effect and ±100 for the full control effect; nearly all actives have a fitted effect of over 65% in size
#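 Used to flag compounds lowering reporter output through toxicity, this quantitative HTS measures ATP-based CellTiter-Glo luminescence in S16 Pmp22-F2sN Schwann cells after 24 h compound exposure at 37C.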
# NLuc sat counter = counter-screen for PMP22 expression modulators: NanoLuc inhibition, saturating substrate; Secreted NLuc enzyme (filtered S16 cell medium), Nano-Glo luminescence; Potency, µM (top dose mostly 57.5 µM), inactives show at the highest dose activity change, negative = inhibition, most hits filed as inhibitors; 4% of 690 active; shares compounds with PMP22 txn; note: potency is the fitted concentration of half-maximal effect; % is set by controls: 0 for no effect and ±100 for the full control effect
# NLuc Km ctr = inhibits NanoLuc under Km conditions, PMP22 counter-screen. shares compounds with PMP22 txn. secreted NLuc enzyme, coelenterazine luminescence, Km conditions. Potency, µM (top dose mostly 57.5 µM), without a hit: at the highest dose activity change, negative = inhibition, actives largely listed as inhibitors. 5% of 690 active. AID 1508639; note: potency is the fitted concentration of half-maximal effect; % is set by controls: 0 for no effect and ±100 for the full control effect
# FLuc ctr PMP22 = counter-screen for PMP22 expression modulators: firefly luciferase inhibition; shares compounds with PMP22 txn; purified P. pyralis FLuc, luminescence, 10 min; Potency, µM (doses to about 57.5 µM), inactives show at the highest dose activity, negative = inhibition, most hits filed as inhibitors; 690 tested, under 10 active; AID 1508640; note: % of control where 0% means no effect
# Target sequence (P08659 whole entry, looked up): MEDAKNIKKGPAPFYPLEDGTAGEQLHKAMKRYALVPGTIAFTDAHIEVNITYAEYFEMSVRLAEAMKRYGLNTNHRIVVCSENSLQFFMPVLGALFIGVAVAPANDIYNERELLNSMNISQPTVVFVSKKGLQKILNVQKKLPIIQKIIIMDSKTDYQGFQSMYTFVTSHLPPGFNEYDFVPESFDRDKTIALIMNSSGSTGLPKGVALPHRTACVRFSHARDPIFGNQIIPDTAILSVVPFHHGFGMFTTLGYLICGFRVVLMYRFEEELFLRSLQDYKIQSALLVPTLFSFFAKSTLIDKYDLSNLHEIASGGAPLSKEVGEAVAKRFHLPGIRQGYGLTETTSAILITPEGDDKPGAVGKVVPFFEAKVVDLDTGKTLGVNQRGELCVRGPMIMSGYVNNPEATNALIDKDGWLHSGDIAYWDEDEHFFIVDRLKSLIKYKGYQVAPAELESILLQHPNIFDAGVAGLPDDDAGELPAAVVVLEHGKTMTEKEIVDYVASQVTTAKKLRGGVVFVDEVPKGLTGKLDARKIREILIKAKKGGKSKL
# S16 viab conf = S16 Schwann cell cytotoxicity, confirmatory. shares compounds with PMP22 txn. S16 Schwann cells viability, CellTiter-Glo ATP luminescence, 24 h. Potency, µM (highest dose often 57.5 µM), without a hit: top-dose activity change, negative = viability loss, most hits filed as cytotoxic. 7% of 690 active; note: potency is the fitted concentration of half-maximal effect; % is set by controls: 0 for no effect and ±100 for the full control effect
# PMP22 txn cnf = PMP22 transcription modulation, confirmatory; shares compounds with PMP22 txn; S16 Schwann cells Pmp22-F2sN, dual luciferase, 24 h; Potency, µM (doses to about 57.5 µM), inactives show at the highest dose activity change, negative = inhibition, most hits filed as inhibitors; 22% of 690 active; AID 1508646; active = clear falling dose curves in both reporters; inconclusive = both reporters move, but less clearly or upward; inactive = either reporter flat; the % is the FLuc reporter signal; note: potency is the fitted concentration of half-maximal effect
# PMP22 HiBiT cnf = confirmation of modulators of rat PMP22 protein expression. AID 1508647. shares compounds with PMP22 txn. Potency, µM (top dose mostly 27.9 µM), for inactives: at the top dose activity change, negative = inhibition, hits mostly inhibitors. 95 tested, under 10 active. S16 Schwann cells Pmp22-HiBiT, luminescence, 48 h
# Target sequence (P25094 whole entry, looked up): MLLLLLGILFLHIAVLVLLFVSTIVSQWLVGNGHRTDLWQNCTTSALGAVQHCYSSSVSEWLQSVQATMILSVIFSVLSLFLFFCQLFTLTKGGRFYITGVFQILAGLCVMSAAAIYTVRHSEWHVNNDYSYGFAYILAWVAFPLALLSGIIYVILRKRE
# Numbers without * were called inactive; i = inactive; ? = inconclusive; · = no result given; [ ] = remark or other dose. Unless noted, calls come from the whole dose curve; as a rule, active = well fitted curve in the direction sought with a large enough effect; inconclusive = small, poorly fitted or top-dose-only effect, or another doubt; inactive = no such curve, though single readings can be large; an effect the other way counts as inactive or inconclusive.
SMILES,SKOV3 invasion,pS6 MEF inh,p53null 39C kill,p53null 32C kill,PMP22 txn,S16 viability,NLuc sat counter,NLuc Km ctr,FLuc ctr PMP22,S16 viab conf,PMP22 txn cnf,others
COc1ccccc1Nc1c2c(nc3ccc(NC(=O)c4ccccc4F)cc13)CCCC2,?,?,12%,15%,?,?,·,·,·,·,·,
O=S(=O)(c1cccc(Cl)c1)c1nnn2c1nc(NC1CCCCCC1)c1sccc12,5%,-12%,-1%,2%,10µM*,-6%,0%,-3%,8%,6%,?,
CCN(CC)CCCNC(=O)c1ccc2c(c1)sc1nc(-c3ccc(C)cc3)cn12,?,6%,1%,4%,10µM*,?,?,?,15µM*,15µM*,15µM*,
COc1ccc(Nc2cc(C)nc3c(C)c(C)ccc23)cc1,5%,?,16%,7%,14µM*,19%,-1%,0%,0%,3%,-24%,
O=C(C=Cc1cccnc1)NCCCCC1CCN(C(=O)c2ccccc2)CC1,4%,·,·,·,·,·,·,·,·,·,·,
Cc1ccccc1S(=O)(=O)Cc1ccc(C(=O)NCc2ccccc2Cl)o1,i,-16%,-9%,5%,?,-3%,-9%,-4%,?,4%,-2%,
Cc1ccc(C)n1-c1nnc(N2CCCC(C(=O)NCc3cccc(F)c3)C2)s1 (centres undefined),i,-10%,-3%,-6%,15µM*,-15%,-6%,-13%,0%,-1%,?,
COc1cccc(NS(=O)(=O)c2cc(-c3cnc(C4CC4)o3)ccc2C)c1,i,-10%,?,-13%,8.5µM*,?,?,15µM*,7%,-7%,2.9µM*,
NC[C@H]1O[C@H](O[C@H]2[C@@H](O)[C@@H](O[C@H]3O[C@H](CO)[C@@H](O)[C@H](N)[C@@H]3O)[C@H](N)C[C@@H]2N)[C@H](N)C[C@H]1O,2%,·,·,·,·,·,·,·,·,·,·,
Cc1ccc(-n2nc3c(N4CCC(C(=O)NCCc5ccccc5C)CC4)nnc(C)c3c2C)cc1,?,-1%,-8%,-1%,9.5µM*,?,-16%,-4%,-9%,24µM*,?,
CC(=O)Nc1ccc([C@H](C)C(=O)Nc2ncc(C(C)C)s2)cc1,-1%,·,·,·,·,·,·,·,·,·,·,
O=C(O)CCC=CCC[C@@H]1[C@H](N2CCCCC2)[C@@H](O)C[C@@H]1OCc1ccc(-c2ccccc2)cc1,-3%,·,·,·,·,·,·,·,·,·,·,
N[C@@H](CC(=O)N1CCn2c(nnc2C(F)(F)F)C1)Cc1cc(F)c(F)cc1F,-2%,·,·,·,·,·,·,·,·,·,·,
COC(=O)c1ccc(NC(=O)CSc2nc(=O)n(Cc3ccco3)c3c2CCC3)cc1,-6%,-8%,16%,8%,8.3µM*,-11%,?,?,-14%,-1%,-44%,
Cc1ccc(-n2c(=O)c3ccc(C(=O)NCc4ccccc4Cl)cc3n(Cc3ccccc3F)c2=O)cc1,-9%,-1%,-3%,5%,0%,-4%,·,·,·,·,·,
CCOCCCNC(=O)c1cc2c(=O)n(C)c3ccccc3c2n1C,i,-12%,-17%,3%,?,0%,·,·,·,·,·,
Cn1nnnc1SCCCNCc1cccc(OCc2ccccc2)c1,0%,-21%,-16%,-6%,20µM*,-6%,-5%,1%,3%,-7%,-11%,
O=C(NCc1ccccc1)c1cccc(Nc2nc3ccccc3n3nnnc23)c1,6%,-3%,-13%,-5%,13µM*,?,-1%,2%,7%,22µM*,14µM*,
COc1cc(Oc2ccnc3cc(OC)c(OC)cc23)ccc1NC(=O)NC(C)c1nccs1 (centres undefined),-7%,·,·,·,·,·,·,·,·,·,·,
Cc1ccc2[nH]c(CSc3nnc(COc4ccccc4C)n3C)cc(=O)c2c1,i,-14%,25%,-7%,13µM*,?,?,?,-7%,?,-23%,
O=C(NCCc1csc(-c2ccc(F)cc2)n1)c1c(F)cccc1Cl,-4%,-8%,1%,3%,?,5%,?,?,?,-9%,29%,
Cc1cccc(OCC(=O)Nc2ccc3nc(SCc4ccccc4)sc3c2)c1,3%,-4%,?,1%,16µM*,28%,3%,4%,1%,-1%,?,
COc1ccc(-c2noc(CSc3nnc(C)n3-c3ccc(C)cc3)n2)cc1,1%,-15%,-7%,-9%,?,?,·,·,·,·,·,
CC(C)(C)c1ccc(C(=O)NCC(c2cccs2)S(=O)(=O)c2ccccc2)cc1 (centres undefined),-14%,-10%,6%,15%,?,?,·,·,·,·,·,
COc1ccc([C@@H]2CC(=O)c3c(O)cc(O[C@@H]4O[C@H](CO[C@@H]5O[C@@H](C)[C@H](O)[C@@H](O)[C@@H]5O)[C@@H](O)[C@H](O)[C@@H]4O)cc3O2)cc1O,-1%,·,·,·,·,·,·,·,·,·,·,
